Assay results from the supplement of paper PMC6897291.
Where a name gives a salt, the structure may show the parent alone.

How the values were obtained:
U-2932 [1] = assay: growth inhibition by drug alone (1 - RLU/untreated control) (fraction); higher = stronger inhibition; conditions: 177Lu-lilotomab satetraxetan 0 ug/ml
In short: (§1)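 Plates pre-printed with the Selleck Cambridge Cancer Compound library at 10/100 nM (RIVA) or 10/1,000 nM (U-2932) received 3,000 cells/well. These cells had been washed after 18 h untreated or with a radiolabelled anti-CD37 antibody conjugate (~600 MBq/mg; 0.5 µg/ml RIVA, 1 µg/ml U-2932). Growth inhibition was obtained from RealTime-Glo luminescence in relation to untreated no-drug wells. Each daily read from day 3, taken after 1 h at 37°C, was converted as 1 − RLU/mean of 48 such wells per plate.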

RIVA [2] = assay: as above; conditions: 177Lu-lilotomab satetraxetan 0 ug/ml
In short: as §1

U-2932 [3] = assay: growth inhibition by drug plus 177Lu-lilotomab satetraxetan (1 - RLU/untreated control) (fraction); higher = stronger inhibition; conditions: 177Lu-lilotomab satetraxetan 1 ug/ml
In short: as §1

RIVA [4] = assay: as above; conditions: 177Lu-lilotomab satetraxetan 0.5 ug/ml
In short: as §1

Row | Structure (SMILES) | growth inhibition by drug alone (U-2932 [1]; 10 nM, time (day): 3) | growth inhibition by drug alone (U-2932 [1]; 10 nM, time (day): 4) | growth inhibition by drug alone (U-2932 [1]; 10 nM, time (day): 5) | growth inhibition by drug alone (U-2932 [1]; 10 nM, time (day): 6) | growth inhibition by drug alone (U-2932 [1]; 1000 nM, time (day): 3) | growth inhibition by drug alone (U-2932 [1]; 1000 nM, time (day): 4) | growth inhibition by drug alone (U-2932 [1]; 1000 nM, time (day): 5) | growth inhibition by drug alone (U-2932 [1]; 1000 nM, time (day): 6) | growth inhibition by drug alone (RIVA [2]; 10 nM, time (day): 3) | growth inhibition by drug alone (RIVA [2]; 10 nM, time (day): 4) | growth inhibition by drug alone (RIVA [2]; 10 nM, time (day): 5) | growth inhibition by drug alone (RIVA [2]; 10 nM, time (day): 6) | growth inhibition by drug alone (RIVA [2]; 100 nM, time (day): 3) | growth inhibition by drug alone (RIVA [2]; 100 nM, time (day): 4) | growth inhibition by drug alone (RIVA [2]; 100 nM, time (day): 5) | growth inhibition by drug alone (RIVA [2]; 100 nM, time (day): 6) | growth inhibition by drug plus 177Lu-lilotomab satetraxetan (U-2932 [3]; 10 nM, time (day): 3) | growth inhibition by drug plus 177Lu-lilotomab satetraxetan (U-2932 [3]; 10 nM, time (day): 4) | growth inhibition by drug plus 177Lu-lilotomab satetraxetan (U-2932 [3]; 10 nM, time (day): 5) | growth inhibition by drug plus 177Lu-lilotomab satetraxetan (U-2932 [3]; 10 nM, time (day): 6) | growth inhibition by drug plus 177Lu-lilotomab satetraxetan (U-2932 [3]; 1000 nM, time (day): 3) | growth inhibition by drug plus 177Lu-lilotomab satetraxetan (U-2932 [3]; 1000 nM, time (day): 4) | growth inhibition by drug plus 177Lu-lilotomab satetraxetan (U-2932 [3]; 1000 nM, time (day): 5) | growth inhibition by drug plus 177Lu-lilotomab satetraxetan (U-2932 [3]; 1000 nM, time (day): 6) | growth inhibition by drug plus 177Lu-lilotomab satetraxetan (RIVA [4]; 10 nM, time (day): 3) | growth inhibition by drug plus 177Lu-lilotomab satetraxetan (RIVA [4]; 10 nM, time (day): 4) | growth inhibition by drug plus 177Lu-lilotomab satetraxetan (RIVA [4]; 10 nM, time (day): 5) | growth inhibition by drug plus 177Lu-lilotomab satetraxetan (RIVA [4]; 10 nM, time (day): 6) | growth inhibition by drug plus 177Lu-lilotomab satetraxetan (RIVA [4]; 100 nM, time (day): 3) | growth inhibition by drug plus 177Lu-lilotomab satetraxetan (RIVA [4]; 100 nM, time (day): 4) | growth inhibition by drug plus 177Lu-lilotomab satetraxetan (RIVA [4]; 100 nM, time (day): 5) | growth inhibition by drug plus 177Lu-lilotomab satetraxetan (RIVA [4]; 100 nM, time (day): 6)
1 | Cc1ccc(C(=O)N(CCCN)[C@@H](c2nc3cc(Cl)ccc3c(=O)n2Cc2ccccc2)C(C)C)cc1 | 0.446 | 0.424 | 0.379 | 0.372 | 0.959 | 0.968 | 0.972 | 0.977 | 0.202 | 0.194 | 0.075 | -0.26 | 0.918 | 0.931 | 0.939 | 0.943 | 0.393 | 0.409 | 0.426 | 0.465 | 0.965 | 0.973 | 0.98 | 0.984 | 0.652 | 0.647 | 0.659 | 0.655 | 0.94 | 0.962 | 0.971 | 0.979
2 | CCc1c2c(nc3ccc(OC(=O)N4CCC(N5CCCCC5)CC4)cc13)-c1cc3c(c(=O)n1C2)COC(=O)[C@]3(O)CC [Irinotecan HCl Trihydrate (Campto)] | -0.0148 | -0.0323 | -0.109 | -0.0905 | 0.841 | 0.921 | 0.96 | 0.976 | -0.0524 | -0.159 | -0.223 | -0.511 | -0.259 | -0.163 | -0.0382 | 0.00676 | 0.0165 | 0.04 | 0.0458 | 0.118 | 0.839 | 0.928 | 0.965 | 0.98 | 0.219 | 0.422 | 0.475 | 0.51 | 0.485 | 0.649 | 0.699 | 0.741
3 | C[C@@H]1CN(CC(=O)Nc2ccc3c(c2)Cc2cccc(-c4cc(=O)cc(N5CCOCC5)o4)c2S3)C[C@H](C)O1 | 0.00343 | -0.0228 | -0.128 | -0.257 | -0.073 | -0.0366 | -0.0776 | -0.17 | -0.0136 | -0.0829 | -0.153 | -0.417 | -0.282 | -0.285 | -0.284 | -0.465 | -0.0592 | -0.0257 | -0.0361 | -0.0183 | -0.0688 | 0.0229 | 0.0334 | 0.0421 | 0.275 | 0.441 | 0.452 | 0.479 | 0.232 | 0.357 | 0.37 | 0.373
4 | Cc1cnc(Nc2ccc(OCCN3CCCC3)cc2)nc1Nc1cccc(S(=O)(=O)NC(C)(C)C)c1 | -0.0562 | -0.0523 | -0.0582 | -0.0993 | 0.149 | 0.111 | -0.00563 | 0.00366 | -0.231 | -0.238 | -0.322 | -0.459 | -0.338 | -0.438 | -0.41 | -0.775 | -0.0587 | -0.0475 | -0.0161 | 0.0198 | 0.127 | 0.122 | 0.0513 | 0.0765 | 0.273 | 0.437 | 0.468 | 0.492 | 0.205 | 0.275 | 0.289 | 0.307
5 | Nc1ccn([C@@H]2O[C@H](CO)[C@@H](O)[C@@H]2O)c(=O)n1 [Cytarabine] | -0.00637 | 0.0194 | -0.0299 | -0.0808 | 0.484 | 0.568 | 0.585 | 0.6 | -0.0997 | -0.0678 | -0.108 | -0.326 | -0.231 | 0.0413 | 0.0792 | 0.023 | -0.0521 | 0.00463 | -0.0153 | -0.0601 | 0.688 | 0.801 | 0.859 | 0.89 | 0.51 | 0.601 | 0.632 | 0.644 | 0.655 | 0.771 | 0.793 | 0.81
6 | Cn1cnc(N)c2ncnc1-2 [3-Methyladenine] | 0.0713 | 0.0365 | 0.0189 | 0.0577 | 0.00855 | 0.0177 | -0.0282 | -0.00202 | 0.018 | -0.00798 | -0.0197 | -0.0603 | -0.346 | -0.249 | -0.276 | -0.338 | 0.0187 | 0.0789 | 0.12 | 0.165 | -0.00331 | 0.0603 | 0.0974 | 0.207 | 0.557 | 0.602 | 0.615 | 0.612 | 0.517 | 0.565 | 0.57 | 0.56
7 | Cn1cnc([N+](=O)[O-])c1Sc1ncnc2[nH]cnc12 [Azathioprine (Azasan, Imuran)] | 0.0201 | -0.00369 | 0.00367 | 0.0444 | 0.0785 | 0.0404 | 0.00445 | 0.131 | -0.0287 | -0.0923 | -0.12 | -0.24 | -0.168 | -0.224 | -0.259 | -0.337 | 0.00188 | 0.0643 | 0.101 | 0.167 | 0.0755 | 0.0766 | 0.124 | 0.326 | 0.505 | 0.533 | 0.565 | 0.573 | 0.444 | 0.518 | 0.521 | 0.529
8 | O=NN(CCCl)C(=O)NC1CCCCC1 [Lomustine (CeeNU)] | 0.0125 | -0.0069 | -0.0761 | -0.178 | -0.00465 | 0.00866 | -0.0378 | 0.00712 | -0.055 | -0.0849 | -0.137 | -0.324 | -0.313 | -0.232 | -0.254 | -0.408 | 0.00156 | 0.0498 | 0.0878 | 0.11 | -0.00262 | 0.0596 | 0.0893 | 0.149 | 0.573 | 0.596 | 0.607 | 0.603 | 0.383 | 0.486 | – | –
